This is an account of results in the OligoGym collection.
Further: reference of the scale not given here.

The first experiment deals with RTN4. Kind of experiment: pooled miR-30 sensor sort-seq; sequence = guide strand. Particulars: shRNA.
In turn, TTCTAGGTCAGTATATTCCCTG returned a sensor-assay potency score (higher = more potent) of -0.784.

With TATTACTAACTAACTTCTCTTC, the sensor-assay potency score (higher = more potent) is -0.121. Sequence TTCACTTTCACATGCTTCCTGT gave a sensor-assay potency score (higher = more potent) of -0.0605. Same read-out and setting: as for TTTCTGAAGTAGGATCTCCTAA, the figure is -0.155; as for TTTCTGAAGACACAACTTCATC, -1.21.

Consider TAAAGATCTAACAACGATCTGT, for which the sensor-assay potency score (higher = more potent) came to 0.175. TAACTAACTTCTCTTCTTCATC: the sensor-assay potency score (higher = more potent) was -0.896.

Sequence TTGTGACATAATCTGTCTCAGA displayed a sensor-assay potency score (higher = more potent) of -1.04.

In the case of TATCTGTTGTGACATAATCTGT, the sensor-assay potency score (higher = more potent) was -0.595.

As for TTTCTGAGTATTCTAATTCTGA, the sensor-assay potency score (higher = more potent) was -0.686. TAAATCTCTATCTATGAGTAGA yielded a sensor-assay potency score (higher = more potent) of -0.547. Consider TTTTGTGTTATCTAAACTGAGC, for which the sensor-assay potency score (higher = more potent) is -0.981.

A further experiment deals with RTTN. Described as above. To be noted: shRNA.
For the sequence TTAGTAAGTCTAGACAGCCATC, the sensor-assay potency score (higher = more potent) was -1.38. Consider TTTAATAACACCATCCTCCTTT, for which the sensor-assay potency score (higher = more potent) was determined as 0.89. As for TTAATAACCAGCTCTCTTCTGT, the sensor-assay potency score (higher = more potent) stood at 0.265. On to TTCAGGAGTAACTTCAACCAAA, for which the sensor-assay potency score (higher = more potent) was -0.732. The sequence TTCAAATCAAACATACACCGTC registered a sensor-assay potency score (higher = more potent) of 0.646.

For the sequence TTTCCTGTCAGTAACTTCCATG, the sensor-assay potency score (higher = more potent) is -0.534. On to TATCATCTGTTTCTTCTCGTGC, for which the sensor-assay potency score (higher = more potent) turned out to be 0.159. In turn, TTGTATTTGCTCATCTCTGTTA gave a sensor-assay potency score (higher = more potent) of -0.347. In turn, TACTCTTCTGAATTACTCCTTT had a sensor-assay potency score (higher = more potent) of 0.0347.
